Experimental findings from PubChem BioAssay (NCATS) are described below.

SMILES strings stand for the structures. “And” between values parts separate entries of the source, which are not always exact repeats. Identical values can stand only once. Inconclusive results are not listed. The source made the active and inactive calls. Unless noted, the call rests on the fitted dose curve.

For test [1], the target named is Glucocorticoid receptor (Homo sapiens) (UniProt P04150). In words: qHTS assay for small molecule antagonists of glucocorticoid receptor signaling (AID 588533; active means well fitted inhibition curve with a large enough effect in the signal ratio, with a control signal flat, not every such curve was filed as active; the % refers to the signal ratio;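 further: cells stimulated with 2 nM dexamethasone as agonist; on the % scale 0 is the no-effect control and ±100 the full control effect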). In a few lines: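 Antagonist-mode qHTS: compound titrations added to GRE-bla HeLa cells, then dexamethasone 2 nM final; 18 h, 37 C. CCF4 FRET fluorescence normalized to dexamethasone and DMSO; IC50 from Hill fit.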
(Quantitative high-throughput screening tests each substance at several concentrations.)

Test [2] in a line: qHTS assay for small molecule antagonists of peroxisome proliferator-activated receptor delta signaling (AID 588535; active means well fitted inhibition curve with a large enough effect in the signal ratio, with a control signal flat, not every such curve was filed as active; the % refers to the signal ratio;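 on max response: cells co-treated with a PPAR-delta agonist as stimulator during compound exposure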). Conditions: HEK293T PPARd-UAS-bla, beta-lactamase FRET ratio, 18 h; 460 nm channel. The essentials:
(§1)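 Cell-based beta-lactamase assay in antagonist mode: 4000 HEK293T PPAR-delta-UAS-bla cells per well, 5 hr preincubation then 18 hr compound incubation at 37 C. IC50 obtained by Hill equation fitting.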

Test [3] addresses Peroxisome proliferator-activated receptor delta (Homo sapiens) (UniProt Q03181). Described as above. The essentials:
as §1

For test [4], the target named is Peroxisome proliferator-activated receptor gamma (Homo sapiens) (UniProt P37231). In words: qHTS assay for small molecule agonists of peroxisome proliferator-activated receptor gamma signaling (AID 588536; active means well fitted curve in the direction sought with a large enough effect in the signal ratio, with a control signal flat, not every such curve was filed as active; the % refers to the signal ratio;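 further: 0% = DMSO basal wells and 100% = rosiglitazone at 2 µM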). The essentials:
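GeneBLAzer PPAR-gamma-UAS-bla HEK293 cells in 1% charcoal/dextran-treated FBS medium were treated 16 h at 37 C with compounds. Beta-lactamase activity was read by CCF4 ratio (460/530 nm). Response was normalized to 2 uM rosiglitazone (100%) and DMSO, then Hill-fitted for EC50 and efficacy.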

The target of test [5] is Vitamin D3 receptor (Homo sapiens) (UniProt P11473). Put plainly: qHTS assay for small molecule agonists of vitamin D receptor signaling (AID 588543).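 Further: 0% = DMSO basal and 100% = reference agonist control.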 In a few lines: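 β-lactamase reporter, VDR-UAS-bla HEK293T, agonist mode. Cells plated 5 h at 37 °C, compound titration 16 h at 37 °C, CCF4 dye 2 h RT, ratio 460/530 nm. Hill fit → EC50, efficacy vs 50 nM 1α,25-(OH)2D3.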

Test [6] can be described thus: qHTS assay for small molecule agonists of retinoid X receptor alpha signaling (AID 588544).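 On activation: 0% = DMSO basal wells and 100% = reference agonist.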 Conditions: HEK293T RXRa-UAS-bla, beta-lactamase reporter, 18 h; 530 nm emission.
Test [7] has as its target Thyroid hormone receptor beta (Homo sapiens) (UniProt P10828). Put plainly: qHTS assay for small molecule agonists of thyroid hormone receptor beta signaling (AID 588545).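 Further: 0% = DMSO only and 100% = 10 nM T3.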 The essentials: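 TR-UAS-bla GripTite HEK 293 cells (2500/well, medium with 2% charcoal/dextran FBS) were treated in agonist mode for 18 h at 37 C, titrated. Beta-lactamase was read by CCF4 ratio after 2 h; normalized to 10 nM T3 (100%) and DMSO, Hill-fitted for EC50 and efficacy.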

Test [8] shares this target. In words: qHTS assay for small molecule antagonists of thyroid hormone receptor beta signaling (AID 588547; active means well fitted inhibition curve with a large enough effect in the signal ratio, with a control signal flat, not every such curve was filed as active; the % refers to the signal ratio;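 further: cells stimulated with 0.4 nM T3 agonist during compound exposure; series mostly up to about 77 µM; on the % scale 0 is the no-effect control and ±100 the full control effect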). Conditions: TR-UAS-bla HEK293, beta-lactamase ratio, antagonist mode, 18 h. In a few lines:
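Inhibition of T3-driven (0.4nM final) beta-lactamase reporter activity was measured over 0.59 nM to 92 uM compound after 18 h at 37 C. The cells were GripTite HEK293 TR-UAS-bla in charcoal/dextran-stripped serum, with CCF4 ratio read-out and IC50 from Hill fits.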

The target in test [9] is Voltage-gated inwardly rectifying potassium channel KCNH2 (Homo sapiens) (UniProt Q12809). Put plainly: qHTS Assay for Small Molecule Inhibitors of the Human hERG Channel Activity (AID 588834; active means well fitted inhibition curve with a large enough effect;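 further: top concentration of the series differs between compounds; on the % scale 0 is the no-effect control and ±100 the full control effect; lower thallium flux fluorescence means stronger hERG block; nearly all actives have a fitted effect of over 50% in size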). The essentials:
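Concentration-response qHTS measuring drop in thallium-sensitive dye signal. U2OS cells carrying BacMam hERG; compound exposure ~10 min, then stimulation buffer and 2 min read at 1 sec intervals.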

Test [10] can be described thus: qHTS assay for small molecule activators of the nuclear factor-kappa B (NF-kB) signaling pathway (AID 651749; active means well fitted activation curve with a large enough effect in the signal ratio; the % refers to the signal ratio; further: series mostly up to about 77 µM; % of control where 0% means no effect). Conditions: NF-kB-bla ME-180 cells, beta-lactamase FRET ratio, 16 h; stronger effect = higher value. The essentials:
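Stably transfected ME-180 line; NF-kB response element upstream of beta-lactamase. Treatment: compound or DMSO, 16 hr. Detection: fluorescent FRET substrate.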

For test [11], the target named is Vitamin D3 receptor (Homo sapiens) (UniProt P11473). Put plainly: qHTS assay for small molecule antagonists of vitamin D receptor signaling (AID 588541).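 Further: receptor activated by calcitriol during compound treatment; series mostly up to about 77 µM; on the % scale 0 is the no-effect control and ±100 the full control effect.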 The essentials:
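Antagonist-mode beta-lactamase reporter assay: HEK293T VDR-UAS-bla cells were exposed to titrated compound alongside 1-alpha,25-dihydroxyvitamin D3 at 3 nM final for 16 h. Values were normalized to the 50 nM agonist control and DMSO basal, with IC50 and efficacy from Hill equation fits.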

The target of test [12] is Retinoic acid receptor RXR-alpha (Homo sapiens) (UniProt P19793). Put plainly: qHTS assay for small molecule agonists of retinoid X receptor alpha signaling (AID 588544).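 On activation: 0% = DMSO basal wells and 100% = reference agonist.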
The nature of test [13]: qHTS assay for small molecule antagonists of retinoid X receptor alpha signaling (AID 588546; active means well fitted inhibition curve with a large enough effect in the signal ratio, with a control signal flat, not every such curve was filed as active; the % refers to the signal ratio;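 further: cells stimulated with 9-cis-retinoic acid as agonist; on the % scale 0 is the no-effect control and ±100 the full control effect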). Conditions: HEK293T RXRa-UAS-bla, beta-lactamase ratio, antagonist mode; measured here: W530 green channel, cytotoxicity proxy. In a few lines: (§2)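 Beta-lactamase reporter inhibition, read as CCF4 fluorescence ratio (ex 405, em 460/530 nm) after 2 h at RT. HEK293T UAS-bla cells, 2500/well, were stimulated with 9-cis-RA at 500 or 100 nM final alongside test compound for 18 h at 37 C.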

Test [14] concerns the target Retinoic acid receptor RXR-alpha (Homo sapiens) (UniProt P19793). Described as above. Conditions: HEK293T RXRa-UAS-bla, beta-lactamase ratio, antagonist mode. In a few lines: as §2
Test [15] in a line: qHTS assay for small molecule agonists of the antioxidant response element (ARE) signaling pathway (AID 651741; active means well fitted activation curve with a large enough effect in the signal ratio; the % refers to the signal ratio; further: potency means the concentration at half of the fitted maximal effect; on activation: % of control where 0% means no effect). The essentials:
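Seeding 2,000 ARE-bla HepG2 cells per well preceded a 5 h incubation at 37 C/5% CO2 and a 16 h compound exposure at 37 C. Beta-lactamase reporter activity was then quantified by fluorescence after 2 h with LiveBLAzer B/G FRET substrate.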

Test [16] is described as follows: qHTS assay for small molecule activators of the p53 signaling pathway (AID 651743; active means well fitted activation curve with a large enough effect in the signal ratio, not every such curve was filed as active; the % refers to the signal ratio; further: series mostly up to about 92 µM; % of control where 0% means no effect). Conditions: HCT-116 p53RE-bla, beta-lactamase FRET ratio, 16 h; stronger effect = higher value. The essentials:
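Screen for p53 pathway agonists uses stably transfected p53RE-bla HCT-116 cells, 4,000 per well, treated 16 h at 37 C with compounds in DMSO.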

For test [17], the target named is Peroxisome proliferator-activated receptor gamma (Homo sapiens) (UniProt P37231). Put plainly: qHTS assay for small molecule antagonists of peroxisome proliferator-activated receptor gamma signaling (AID 588537; active means well fitted inhibition curve with a large enough effect in the signal ratio, with a control signal flat, not every such curve was filed as active; the % refers to the signal ratio;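 further: reporter cells co-stimulated with 50 nM rosiglitazone agonist during compound treatment; % of control where 0% means no effect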). The essentials:
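Inhibitors of agonist-stimulated UAS-bla reporter activity were sought in HEK293 cells; rosiglitazone (50 nM) defined full signal and DMSO baseline. Curves fitted to Hill model gave IC50 and efficacy.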

Chain of Vitamin D3 receptor (Homo sapiens) (P11473 whole entry, looked up): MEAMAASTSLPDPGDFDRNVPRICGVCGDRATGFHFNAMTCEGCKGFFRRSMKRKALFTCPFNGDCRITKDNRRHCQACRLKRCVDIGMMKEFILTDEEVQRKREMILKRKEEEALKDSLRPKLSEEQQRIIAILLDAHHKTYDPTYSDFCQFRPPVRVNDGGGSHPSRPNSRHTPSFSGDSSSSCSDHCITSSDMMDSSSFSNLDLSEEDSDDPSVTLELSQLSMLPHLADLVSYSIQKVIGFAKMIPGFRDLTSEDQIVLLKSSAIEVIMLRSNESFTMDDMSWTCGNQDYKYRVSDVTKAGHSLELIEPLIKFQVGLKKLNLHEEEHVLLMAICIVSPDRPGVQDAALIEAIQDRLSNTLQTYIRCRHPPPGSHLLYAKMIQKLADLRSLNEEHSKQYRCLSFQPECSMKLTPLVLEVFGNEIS
Chain of Thyroid hormone receptor beta (Homo sapiens) (P10828 whole entry, looked up): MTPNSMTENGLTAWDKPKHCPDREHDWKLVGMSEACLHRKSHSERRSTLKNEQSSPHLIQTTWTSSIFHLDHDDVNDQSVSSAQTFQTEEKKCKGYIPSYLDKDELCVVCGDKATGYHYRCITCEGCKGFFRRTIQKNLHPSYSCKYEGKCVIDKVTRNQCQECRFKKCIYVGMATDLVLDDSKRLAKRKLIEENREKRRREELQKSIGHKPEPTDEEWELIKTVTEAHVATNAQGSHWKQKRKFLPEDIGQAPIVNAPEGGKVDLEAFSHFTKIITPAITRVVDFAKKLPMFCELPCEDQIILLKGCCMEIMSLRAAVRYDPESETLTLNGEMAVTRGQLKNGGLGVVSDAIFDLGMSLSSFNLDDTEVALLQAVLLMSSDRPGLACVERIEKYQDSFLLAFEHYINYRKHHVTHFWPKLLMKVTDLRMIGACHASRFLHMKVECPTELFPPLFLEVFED
Chain of Retinoic acid receptor RXR-alpha (Homo sapiens) (P19793 whole entry, looked up): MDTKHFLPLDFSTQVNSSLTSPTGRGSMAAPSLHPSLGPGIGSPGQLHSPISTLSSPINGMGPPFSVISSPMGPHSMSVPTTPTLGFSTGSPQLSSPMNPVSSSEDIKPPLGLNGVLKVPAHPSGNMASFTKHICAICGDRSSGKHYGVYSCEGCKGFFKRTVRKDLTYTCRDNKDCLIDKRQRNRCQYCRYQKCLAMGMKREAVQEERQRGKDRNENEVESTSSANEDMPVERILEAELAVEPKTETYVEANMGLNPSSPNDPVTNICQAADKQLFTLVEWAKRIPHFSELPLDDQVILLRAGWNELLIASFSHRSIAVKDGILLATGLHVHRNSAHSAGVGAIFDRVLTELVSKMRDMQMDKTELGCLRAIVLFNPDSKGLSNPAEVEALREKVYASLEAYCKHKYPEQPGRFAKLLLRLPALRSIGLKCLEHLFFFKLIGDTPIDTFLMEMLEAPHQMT
Chain of Voltage-gated inwardly rectifying potassium channel KCNH2 (Homo sapiens) (Q12809 whole entry, looked up): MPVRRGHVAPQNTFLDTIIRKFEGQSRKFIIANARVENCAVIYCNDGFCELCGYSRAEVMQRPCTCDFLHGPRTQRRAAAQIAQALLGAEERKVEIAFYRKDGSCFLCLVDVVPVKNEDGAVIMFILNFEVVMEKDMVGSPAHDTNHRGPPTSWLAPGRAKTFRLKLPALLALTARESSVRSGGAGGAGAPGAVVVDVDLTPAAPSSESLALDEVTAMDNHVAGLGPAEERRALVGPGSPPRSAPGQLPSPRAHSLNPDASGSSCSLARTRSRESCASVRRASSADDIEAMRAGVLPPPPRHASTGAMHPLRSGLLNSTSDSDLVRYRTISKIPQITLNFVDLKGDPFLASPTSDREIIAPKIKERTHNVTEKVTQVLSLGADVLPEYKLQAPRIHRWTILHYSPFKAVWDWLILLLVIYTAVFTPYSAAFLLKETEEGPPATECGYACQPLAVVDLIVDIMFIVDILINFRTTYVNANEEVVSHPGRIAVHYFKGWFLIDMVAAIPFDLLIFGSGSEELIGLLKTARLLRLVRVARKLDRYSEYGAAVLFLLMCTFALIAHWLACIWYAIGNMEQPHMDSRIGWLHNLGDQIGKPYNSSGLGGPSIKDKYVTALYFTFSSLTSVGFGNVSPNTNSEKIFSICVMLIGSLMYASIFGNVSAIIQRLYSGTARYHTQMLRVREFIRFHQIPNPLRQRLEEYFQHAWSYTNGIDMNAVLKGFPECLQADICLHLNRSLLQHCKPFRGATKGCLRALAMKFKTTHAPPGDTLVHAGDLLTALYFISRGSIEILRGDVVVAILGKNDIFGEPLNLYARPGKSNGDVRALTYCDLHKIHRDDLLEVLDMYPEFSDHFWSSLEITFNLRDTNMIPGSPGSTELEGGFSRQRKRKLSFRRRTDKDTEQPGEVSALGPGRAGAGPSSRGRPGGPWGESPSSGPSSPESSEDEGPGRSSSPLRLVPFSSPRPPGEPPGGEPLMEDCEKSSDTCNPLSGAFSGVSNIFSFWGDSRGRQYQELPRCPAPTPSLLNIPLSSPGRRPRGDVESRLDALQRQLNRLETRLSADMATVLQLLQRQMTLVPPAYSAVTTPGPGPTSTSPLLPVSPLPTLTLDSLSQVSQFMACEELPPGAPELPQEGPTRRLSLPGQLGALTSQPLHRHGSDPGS
Chain of Peroxisome proliferator-activated receptor gamma (Homo sapiens) (P37231 whole entry, looked up): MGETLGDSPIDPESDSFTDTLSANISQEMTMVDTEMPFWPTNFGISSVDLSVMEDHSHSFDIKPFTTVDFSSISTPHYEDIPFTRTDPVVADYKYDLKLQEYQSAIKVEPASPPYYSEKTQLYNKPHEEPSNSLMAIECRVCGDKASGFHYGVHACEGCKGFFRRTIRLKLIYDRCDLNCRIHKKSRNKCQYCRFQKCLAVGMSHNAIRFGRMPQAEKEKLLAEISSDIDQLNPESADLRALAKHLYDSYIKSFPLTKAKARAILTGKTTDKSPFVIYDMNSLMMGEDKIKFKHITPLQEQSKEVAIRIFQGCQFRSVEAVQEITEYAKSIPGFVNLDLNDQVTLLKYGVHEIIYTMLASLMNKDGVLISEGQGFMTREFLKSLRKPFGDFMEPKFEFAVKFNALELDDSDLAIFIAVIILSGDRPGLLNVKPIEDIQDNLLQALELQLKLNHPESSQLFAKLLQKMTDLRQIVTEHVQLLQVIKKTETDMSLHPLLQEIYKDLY
Chain of Peroxisome proliferator-activated receptor delta (Homo sapiens) (Q03181 whole entry, looked up): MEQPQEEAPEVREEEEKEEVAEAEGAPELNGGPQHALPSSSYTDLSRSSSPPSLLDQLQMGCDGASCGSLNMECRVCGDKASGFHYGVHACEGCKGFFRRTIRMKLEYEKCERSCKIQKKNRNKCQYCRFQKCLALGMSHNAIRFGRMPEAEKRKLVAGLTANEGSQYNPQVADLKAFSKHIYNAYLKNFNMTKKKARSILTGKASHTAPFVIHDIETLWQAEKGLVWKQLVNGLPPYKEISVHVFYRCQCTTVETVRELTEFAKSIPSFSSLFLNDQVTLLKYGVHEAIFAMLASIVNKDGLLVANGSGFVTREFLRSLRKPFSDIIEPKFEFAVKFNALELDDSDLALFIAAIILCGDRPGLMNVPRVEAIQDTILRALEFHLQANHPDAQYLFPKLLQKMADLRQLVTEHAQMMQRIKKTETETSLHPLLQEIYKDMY
Chain of Glucocorticoid receptor (Homo sapiens) (P04150 whole entry, looked up): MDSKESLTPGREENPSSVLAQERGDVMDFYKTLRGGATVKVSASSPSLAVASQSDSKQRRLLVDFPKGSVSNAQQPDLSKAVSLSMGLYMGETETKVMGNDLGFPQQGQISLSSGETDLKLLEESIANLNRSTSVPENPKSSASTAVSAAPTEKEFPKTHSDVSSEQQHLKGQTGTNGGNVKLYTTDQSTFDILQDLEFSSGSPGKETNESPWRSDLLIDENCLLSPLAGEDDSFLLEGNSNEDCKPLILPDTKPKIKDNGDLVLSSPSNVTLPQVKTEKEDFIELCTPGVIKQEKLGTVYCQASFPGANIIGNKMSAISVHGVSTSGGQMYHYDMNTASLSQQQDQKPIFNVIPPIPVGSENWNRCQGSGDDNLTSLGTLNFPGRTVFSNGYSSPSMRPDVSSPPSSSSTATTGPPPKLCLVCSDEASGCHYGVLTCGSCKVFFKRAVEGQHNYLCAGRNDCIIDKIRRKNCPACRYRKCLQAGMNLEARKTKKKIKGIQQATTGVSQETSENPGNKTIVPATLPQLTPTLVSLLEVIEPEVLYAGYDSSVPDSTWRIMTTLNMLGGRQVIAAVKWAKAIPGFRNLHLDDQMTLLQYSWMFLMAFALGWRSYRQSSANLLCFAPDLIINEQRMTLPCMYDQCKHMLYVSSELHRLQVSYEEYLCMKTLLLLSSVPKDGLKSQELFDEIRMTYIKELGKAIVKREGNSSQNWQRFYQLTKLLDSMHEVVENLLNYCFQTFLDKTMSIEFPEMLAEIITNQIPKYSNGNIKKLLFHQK

Consider `CCCCCCCCCCCCOCC1CO1` (configuration not stated), for which the compound was classed as inactive in [1], in [4], in [5] and in [7]. For the same compound, the max response was 36.4% in test [2] and 6.34% in test [6]. Also, the Potency result in test [3] and in test [9] was “inactive” each time. Moreover, the activity change % (negative = inhibition) in test [8] was -4.18% (inactive). The activation in test [10] was -0.615% (inactive).

Turning to `O=C(O)c1ccccc1Cl`, the max response in test [2] was -1.82%; in test [6] it was 0.58%; in [13] it was 6.35%; in test [14], 2.61% (inactive). Further, the Potency entry in test [3], in [9] and in [15] was “inactive” in each case. Moreover, the result in test [4], in test [11], in test [5], in test [12] and in test [7] was inactive. Also, the activity change % (negative = inhibition) in test [8] was -4.08% (inactive). The activation in [16] was -4.07% (inactive); in test [10], -0.473% (inactive).

With `c1ccc2n[nH]nc2c1`, the call in [1], in test [4], in [12] and in test [7] was inactive. Moreover, the figures for the max response in test [2], in [6] and in test [13] were -32.1%, -15.8% and -16.6%, respectively. The Potency result in test [3] and in test [9] was “inactive” throughout. The activity change % (negative = inhibition) in test [8] was -7.43% (inactive). In addition, the activation is -4.32% (inactive) in test [16] and 1% (inactive) in test [10].

Turning to `N#CCc1ccccc1[N+](=O)[O-]`, the max response was 42% in [2], -1.87% in test [6], 20.6% in test [13] and -6.12% (inactive) in test [14]. The Potency entry in [3] and in test [9] was “inactive” in each case. In addition, the compound was classed as inactive in test [4], in test [11], in test [5], in test [12] and in test [7]. In [8], the activity change % (negative = inhibition) was -13.4% (inactive). In addition, the Potency in test [15] was 42.2 µM (active). Also, the activation in [16] was -2.66% (inactive); in test [10], -0.713% (inactive).

As for `CCOc1cccc(N)c1`, the max response is -10.6% in test [2], -8.66% in test [6] and 5.53% in test [13]. Also, the Potency entry in test [3] is “inactive”. In addition, the compound was classed as inactive in [4], in test [17], in test [11], in test [5], in test [12] and in [7]. The activity change % (negative = inhibition) in test [8] was -0.0909% (inactive). Also, the activation is 0.42% (inactive) in test [16] and -0.866% (inactive) in test [10].

In the case of `Cc1cccc(C)c1O`, the max response in test [2] was -20.4%; in test [6], -16.7%; in test [13] it was 3.79%; in [14], -1.13% (inactive). In addition, the Potency result in [3] is “inactive”. In addition, the outcome in [4], in test [11], in [5], in test [12] and in test [7] was inactive. Further, the activity change % (negative = inhibition) in test [8] was -9.8% (inactive). The activation was -0.5% (inactive) in test [16] and -0.357% (inactive) in test [10].

As for `S=C([S-])NCCNC(=S)[S-].[Zn+2]`, the compound was called inactive in test [1], in [4], in test [17], in test [5] and in test [7]. The activity change % (negative = inhibition) in test [8] was 6.23% (inactive) and -0.322% (inactive). The Potency entry in test [9] is “inactive”.

As to `NCCCCCCN`, the values for the max response in test [2], in test [6] and in test [13] were -19.3%, 1.96% and -3.24%, respectively. Further, the Potency result in test [3] and in [15] was “inactive” throughout. In addition, the outcome in test [4], in test [17], in test [11], in test [5], in test [12] and in test [7] was inactive. Besides, the activation in test [16] is -1.12% (inactive); in test [10], -0.106% (inactive).

Consider `NC(=O)CCCCC(N)=O`, for which the result in test [1], in test [4], in test [17], in [11], in test [5] and in test [12] was inactive. In addition, the result in test [7] was inactive. The max response in test [6] was -19.9%; in test [13], -2.99%; in test [14], 6.15% (inactive). Further, the activity change % (negative = inhibition) in test [8] is 2% (inactive). In addition, the Potency result in test [9] was “inactive”. Also, the activation was -2.38% (inactive) in test [16] and 1.81% (inactive) in [10].
